This is a sample that favours compounds with a hit; in the whole collection about 2.4% have one here.
TLR4 MyD88 comp = blocks binding of human TLR4 to MyD88; HeLa CL3-4 TLR4/MyD88 BLA complementation, FRET ratio; actives 0.18% (n = 200,000); AID 861; O00206+Q99836; inhibition, % at 8.4 µM; in the data active = inhibition above about 25%;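 note: 0% = vehicle and 100% = reference inhibitor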
HTR2A ag = mouse HTR2A agonism via beta-arrestin recruitment. P35363. CHO-K1 mHTR2A beta-arrestin complementation, luminescence; percent of 30 µM serotonin response. activation, % at 7.6 µM. actives 0.66% (n = 360,000). AID 624169;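 active = activation above a run cutoff, the mean activation of all tested compounds plus 3 SD, cut at about 14% in these data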;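 note: 0% = plate median of compound wells and 100% = 30 µM serotonin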
Target sequence (P35363 whole entry, looked up): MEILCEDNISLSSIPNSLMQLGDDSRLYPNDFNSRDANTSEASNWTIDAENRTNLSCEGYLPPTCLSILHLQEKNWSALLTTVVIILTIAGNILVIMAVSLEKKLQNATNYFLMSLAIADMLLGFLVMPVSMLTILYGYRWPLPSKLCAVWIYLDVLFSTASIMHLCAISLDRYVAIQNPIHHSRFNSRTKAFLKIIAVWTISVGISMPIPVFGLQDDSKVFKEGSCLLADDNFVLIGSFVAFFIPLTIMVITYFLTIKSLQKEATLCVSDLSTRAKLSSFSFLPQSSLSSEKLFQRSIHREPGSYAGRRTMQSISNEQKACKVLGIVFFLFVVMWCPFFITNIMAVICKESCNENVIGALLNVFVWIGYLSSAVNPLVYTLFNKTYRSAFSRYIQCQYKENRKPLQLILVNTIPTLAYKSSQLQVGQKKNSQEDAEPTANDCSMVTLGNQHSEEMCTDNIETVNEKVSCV
ANO1 activ = activators or potentiators of mouse TMEM16A chloride channel. HEK293 TMEM16A/YFP-H148Q/I152L, iodide quench fluorescence; active compounds read low. B-score at 10 µM. Q8BHY3. actives 0.3% (n = 340,000). AID 623877;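 active = fluorescence-ratio B-score plate-corrected deviation score at least 3 library SD below zero, with starting fluorescence score within 5 deviations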;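 note: channel opened by trigger with iodide after compound preincubation; score built on the fluorescence ratio of max minus min over baseline; more negative score means more quench and so TMEM16A activation or potentiation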
TMEM16A inh = mouse TMEM16A channel inhibition, primary screen | Q8BHY3 | HEK293 TMEM16A/YFP iodide influx fluorescence, ionomycin | normalized B-score (activity score, 25-100; higher = stronger inhibition) at 10 µM | actives 1.2% (n = 310,000) | AID 588511;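 active = ratio plate-corrected score three or more library SD toward inhibition, starting fluorescence score within five deviations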;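 note: score derived from kinetic fluorescence span divided by baseline fluorescence per well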
TLR9-MyD88 block = blocks human TLR9 binding to MyD88; Q9NR96+Q99836; CHO BLA complementation TLR9-MyD88, CCF4 FRET ratio; inhibition, % at 4.98 µM; actives 0.21% (n = 340,000); AID 504734;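 active = inhibition above the mean over all tested compounds plus 3 SD, cut at about 21% in these data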;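 note: 0% = DMSO only wells and 100% = clavulanate BLA inhibitor control wells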
NOD2 RIPK2 PPI = blocks binding of human NOD2 to RIPK2 | O43353 | CHO BLA complementation NOD2-RIPK2, CCF4 ratio | inhibition, % at 4.98 µM | actives 0.38% (n = 360,000); in the data active = inhibition above about 21%;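 note: 0% = vehicle only and 100% = reference blocker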
TMEM16A reconf = reconfirmed blocker of mouse TMEM16A calcium-activated chloride channel; shares compounds with TMEM16A inh; HEK293 TMEM16A/YFP-H148Q, iodide quench fluorescence; ionomycin added to raise cell calcium; inhibition, % at 10 µM; actives 39% (n = 2,300);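 active = mean duplicate percent inhibition, scaled so buffer wells are 0 and the reference blocker 100, over three buffer SD above buffer mean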
HEK293 Ca mobil = counter-screen for TMEM16A inhibitors: effect on calcium mobilization | actives 2% (n = 2,300) | AID 652231 | shares compounds with TMEM16A inh | TMEM16A/YFP HEK293, Fluo4 calcium mobilization | calcium response (% of ionomycin), % at 10 µM;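 active = duplicate-averaged calcium signal over 20% of the ionomycin maximum, relative to buffer baseline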;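 note: each well's signal is peak minus trough fluorescence divided by its pre-addition baseline; 0% = buffer wells and 100% = ionomycin wells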
YFP-HEK293 quench = acts in parental YFP-HEK293 cells lacking TMEM16A, counter-screen; shares compounds with TMEM16A inh; iodide YFP quench, ionomycin; YFP ratio F(max-min)/F0 at 10 µM; 2,300 tested, under 10 active; AID 652233;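 active = yellow fluorescent protein signal ratio exceeding the buffer control mean by over 5 SD of those controls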;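 note: ratio is mean of duplicate wells from kinetic YFP trace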
ClC-1 rat inh = blocks the rat ClC-1 voltage-dependent chloride channel | shares compounds with TMEM16A inh | CHO ClC-1-YFP, iodide influx fluorescence quench; iodide control reads 0, buffer control 100 | ratio percent, % at 10 µM | 2,300 tested, under 10 active | AID 652236;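 active = duplicate-mean ratio percent above the mean of iodide-only control wells, which defines zero, plus 5 of their SD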;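 note: higher percent means stronger block of ClC-1 iodide influx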
Active calls of the source: *; i = inactive; x = no result shown.

SMILES	TLR4 MyD88 comp	HTR2A ag	ANO1 activ	TMEM16A inh	TLR9-MyD88 block	NOD2 RIPK2 PPI	TMEM16A reconf	HEK293 Ca mobil	YFP-HEK293 quench	ClC-1 rat inh
Cc1c(C(C)(C)C)s/c(=N/S(=O)(=O)c2ccccc2)n1C	x	-0.5	i	100*	2.3	-2.8	i	i	-0.849	-14.5
CCN1C2OC3OC4C(OC3OC2N(CC)S1(=O)=O)N(CC)S(=O)(=O)N4CC (configuration not stated)	-16.8	2.7	i	i	-5.5	-4.2	x	x	x	x
O=S(=O)(NCCc1ccccc1)c1cccs1	x	-2.4	i	i	-15.0	9.1	x	x	x	x
S=c1[nH]nc(-c2cccnc2)n1/N=C/c1ccccc1	x	-3.9	i	i	-12.6	0.1	x	x	x	x
CC(=O)Nc1ccc(NC(=O)C(C)OC(=O)CNS(=O)(=O)c2ccc(Br)cc2Cl)cc1 (configuration not stated)	x	0.6	i	i	-4.9	5.3	x	x	x	x
Cn1cc(-c2csc(C(O)c3ccc(F)c(F)c3)n2)cn1 (configuration not stated)	x	1.7	x	x	x	3.1	x	x	x	x
CCOC(=O)C1CCCN(c2ncnc3c2oc2ccccc23)C1 (configuration not stated)	-4.8	1.1	i	100*	-3.5	-3.3	28.5%*	i	-1.05	-19.5
COc1ccc(C2=NCC(CSc3nnc(-c4ccc5c(c4)OCO5)o3)S2)cc1 (configuration not stated)	-11.2	-7.7	i	100*	-1.4	-1.6	i	i	-0.985	-8.0
Cc1ccccc1Sc1ncccc1[N+](=O)[O-]	x	-2.4	i	i	8.8	2.4	x	x	x	x
COc1ccc(C(C)=O)cc1CSc1ccc(S(=O)(=O)N2CCOCC2)cn1	x	-1.8	i	x	1.0	1.6	x	x	x	x
O=C(CSc1ccccc1)N1CCCC(N2CCN(c3ccc(F)cc3)CC2)C1 (configuration not stated)	x	-4.9	i	i	-0.1	-9.3	x	x	x	x
COc1cc(/C=C2\SC(=S)N(CC(=O)O)C2=O)ccc1OC(=O)c1ccco1	x	-0.3	-5.49*	i	-0.7	-8.9	i	i	-1.41	-78.0
O=C(CCl)N1CCN2C(=O)c3ccccc3C12c1ccc(Cl)cc1 (configuration not stated)	5.0	-2.8	i	i	-10.3	8.8	x	x	x	x
COc1cccc(-n2c(SCC(N)=O)nc3c([nH]c4ccccc43)c2=O)c1	-10.9	2.8	i	i	0.8	0.7	x	x	x	x
O=C(Nc1ccc([N+](=O)[O-])cc1Cl)c1cccc([N+](=O)[O-])c1	x	2.2	x	x	2.0	-4.8	x	x	x	x
O=[N+]([O-])c1cccc(-c2nc(-c3cccs3)c(-c3cccs3)[nH]2)c1	-9.3	-0.4	i	i	-11.4	3.0	x	x	x	x
C(/C=C/c1ccccc1)=N/N1CCN(c2ccccc2)CC1	7.2	-2.2	i	25*	-6.8	7.2	i	i	-0.93	-11.5
Cn1c(=O)c([N+](=O)[O-])c(N2CCSCC2)c2ccccc21	x	0.2	i	i	-3.8	-5.9	x	x	x	x
O=C(CSc1ncnc2ccccc12)c1ccc2c(c1)OCCO2	-12.1	7.1	i	25*	-8.5	5.7	39.0%*	i	-0.91	-19.0
Cc1ccc(C)c(NC(=O)CSc2sc3c(O)cc(=O)[nH]c3c2C#N)c1	x	2.1	i	i	1.8	-0.8	i	i	-1.03	-15.5
CCOc1ccc(C(=O)COC(=O)c2c(-c3ccccc3)noc2C)cc1	x	4.6	i	i	-7.7	0.8	x	x	x	x
CCOc1cc2[nH]c(=S)n(Cc3ccc(C(=O)NCC(OC)OC)cc3)c(=O)c2cc1OCC	-3.9	3.3	i	100*	-5.0	-1.6	i	i	-1.05	-6.0
Cc1cccc(CC(Cc2nc3ccccc3[nH]2)c2nc3ccccc3[nH]2)c1 (configuration not stated)	2.2	3.6	i	100*	2.8	-1.7	39.0%*	i	-0.887	-19.5
COc1cccc(C(=O)Nc2cccc(-c3nnc(-c4ccco4)o3)c2)c1	-1.5	-1.6	i	25*	3.5	-3.1	23.0%*	i	-0.875	-3.0
Cc1ccc(S(=O)(=O)Oc2ccccc2/C=C2/SC(=O)NC2=O)cc1	x	-4.0	i	25*	-3.2	7.2	i	i	-0.899	-11.0
SMILES	TLR4 MyD88 comp	HTR2A ag	ANO1 activ	TMEM16A inh	TLR9-MyD88 block	NOD2 RIPK2 PPI	TMEM16A reconf	HEK293 Ca mobil	YFP-HEK293 quench	ClC-1 rat inh
Cc1csc(NC(=O)CSc2nnc(-c3ccco3)n2C)n1	16.9	8.2	i	i	1.3	-5.6	x	x	x	x
O=C(Nc1c2c(nn1-c1cccc(Cl)c1)CS(=O)(=O)C2)C1CC1	x	3.8	i	i	-2.6	-0.6	x	x	x	x
C=CCc1ccc(OCCOCCOc2ccccc2[N+](=O)[O-])c(OC)c1	6.1	-5.0	i	100*	6.1	-1.1	i	i	-1.13	-11.0
Cc1cc(=O)oc2c(C)c(OC(=O)c3ccco3)ccc12	x	1.8	i	i	-7.5	-9.0	x	x	x	x
CC1CN(C(=O)C(c2ccccc2)c2ccccc2)CC(C)O1 (configuration not stated)	6.8	0.5	i	i	1.4	-3.8	x	x	x	x
CCOC(=O)N1CCN(c2c(NCCOC)c(=O)c2=O)CC1	8.2	2.6	i	i	-6.0	-2.5	x	x	x	x
O=C(Nc1ccc(Cc2nc3ccccc3s2)cc1)c1ccncc1	x	-8.2	i	25*	8.3	2.5	17.0%*	i	-0.984	-11.5
COc1ccc(C(=O)C2CCCN(S(=O)(=O)c3ccc(C(C)=O)cc3)C2)c(C)c1 (configuration not stated)	x	7.3	i	25*	-0.5	0.5	30.0%*	i	-0.885	-23.0
COc1ccc(CCN2C(=O)CSC2=Nc2ccc(C(C)C)cc2)cc1OC	x	0.1	i	100*	x	-2.8	53.0%*	i	-0.936	-28.0
CCSc1nc(C)cc(C)c1S(=O)(=O)c1ccccc1C	8.6	-3.9	i	100*	-3.7	-8.4	i	i	-1.14	-6.5

Screening data (PubChem BioAssay)
